In publication PMC13494018:
Unmarked numbers belong to inactive results. The rule behind the calls is not given here.

B1: d8r1_design_ppi_978_dldesign_0_cycle1_af2pred (protein)
chain: MKHLEEQRKAAEKVAEKAAKEAEKEIAKVVSEEEAKKLAEKLKEQSKTSNELLVEKHKDLPVEEIEKLAERNAKGLALRALAIAKE
B2: d8r1_design_ppi_312_dldesign_0_cycle1_af2pred (protein)
chain: ALEEALRATAALVGTASQILAKEDPALAKEVAARILATAVKDPAEAAKLLKEVAKEAKERGWPAAEYYAAAAEALKAAAEA
B3: d8r1_design_ppi_473_dldesign_0_cycle1_af2pred (protein)
chain: STAEYLAQQQAALDATLAALDAAAAAVRTSAAGKALGDAAKKAMEIAKKLPVSVQLAVAQNQLAALQAAL
B4: d8r1_design_ppi_888_dldesign_0_cycle1_af2pred (protein)
chain: ATEEEKEKLKKLVEELLKAGKEGTVEEAKKAAEKLVEAAKKASLEAVLAGIAEVAKAAAELAKVNPEAAEVAREAAIELAKIALEKAD
B5: d8r1_design_ppi_259_dldesign_0_cycle1_af2pred (protein)
chain: AAAAARLATALANAIAGTNTIKKASTAKSASQFLAASTDRLATLYAADPALVAKLRAAAAAAKAGVDAGLAAAKEALAAATAAG
B6: d8r1_design_ppi_1358_dldesign_0_cycle1_af2pred (protein)
chain: AAAESAALAAALAALRKTEVGPFARQYIIYRLLAQVAEAKGDEETAKRAKAKAEELAKAYPEAAAAADAALALAQAALAA
B7: d8r1_design_ppi_1244_dldesign_0_cycle0_af2pred (protein)
chain: EEEEKEEKETYEKAYYLAKAAINAVNTGKEAAVASGKAALIAAGKLIPEWAAEAKAAKTAEEIKAVAEKLAEAAKKKIE
B8: d8r1_design_ppi_1444_dldesign_0_cycle0_af2pred (protein)
chain: MEELLARIEEALKRAKEVLKEAKKYSPGAEAIAKAALEAAERALALARAGPERAAEAERELRAAENAIAAAEKLLEA
B9: d8r1_design_ppi_660_dldesign_0_cycle1_af2pred (protein)
chain: EQAELEALAAAAKAAAAQAYALALASRAQAPAAYAALQQAFALAAQLPEEVAAELKAAAAQALADGLLAREKAE
B10: d8r1_design_ppi_136_dldesign_0_cycle1_af2pred (protein)
chain: SAAEEAARKSLFAVADSILAANLARAKAAAAAGDAAAAAAALQNTRDGGEMVTKMALARGDEETAAELAARFAAAAAEIAAILAA
B11: d8r1_design_ppi_763_dldesign_0_cycle1_af2pred (protein)
chain: MEKAKELAAKGDALEEEAAKATPEEAAKLYREASKYYAEAARLLLPLGDENPEIGKVVKELMAKASASYQKAVALEA
B12: d8r1_design_ppi_860_dldesign_0_cycle1_af2pred (protein)
chain: DEAYELAAKALAEAAKLRAAADAALAAAGAAGAVEAAALFTAAVKVLEETAKKLKELGSSLGDFTAAAAEREAARAAARIAAALA
B13: d8r1_design_ppi_1086_dldesign_0_cycle1_af2pred (protein)
chain: AAAAVAAAAAAGGEAAMAEFLDLSNPEQGKELKDKAAAKVAALAAANPAVAAQINAAYNAQLARGKALAAEARADK
B14: d8r1_design_ppi_480_dldesign_0_cycle0_af2pred (protein)
chain: SEEEERRRRAEEAADEIVAAAKADPAAAAALAAEFVATSSEEERRLLANILAQKAFEDDAGLTALRAFSLALAEAVA
B15: d8r1_design_ppi_1032_dldesign_0_cycle0_af2pred (protein)
chain: SEEEENKEKAEALEKAAKNTTAIGDEKAAKDAAGKEKGAKAYNGAAALYEAAAKVSSPERAKEFKAKAAEAKAKAAAAQAAAAA
B16: d8r1_design_ppi_1413_dldesign_0_cycle1_af2pred (protein)
chain: GSLLEELAKKEEELKDEEKMLKAHENALEIGIKKAEEDPAKGAKILENLAKNAEAAAKKASPEIAKKFKELAERAKKAAKEAKKKAA
B17: d8r1_design_ppi_178_dldesign_0_cycle1_af2pred (protein)
chain: ATEAVAQAIVLAAKRAAALPNAATAVANLAALVALLIEDPRVAEGAVEGAKEAAKALEAAGRTEEAKALLSAAEAAVAETAAKRA
B18: d8r1_design_ppi_1301_dldesign_0_cycle1_af2pred (protein)
chain: AENEADFNALKRVAQSILDRAAELAAAGADRALVERLAASAVQAAELAAEEGTPEEGAALIAETRAAVAAVLAA
B19: d8r1_design_ppi_1231_dldesign_0_cycle1_af2pred (protein)
chain: MTEEEMAALVQAARDAAKAAAAAAGPAVAPTMAAMVALAEEERDNPGELESIAQSVATAAARAVAAAAAAA
B20: d8r1_design_ppi_460_dldesign_0_cycle1_af2pred (protein)
chain: DETGERKATALAAISATVAAAKAAIDANAADPAAAQAALDAAKKALAAIAAKSGLPSVKGVAETAAKKLAAYATAVAAAAA
B21: d8r1_design_ppi_705_dldesign_0_cycle0_af2pred (protein)
chain: MTPSTRAMLHIGRANAAAQALAADPAAAAAAVAEEMAAAAREAAKASPEVREQNLRAMDAAVAALKAANPAVGAAARAAMEEELARL
B22: d8r1_design_ppi_1247_dldesign_0_cycle1_af2pred (protein)
chain: SSNKETSKLIREAMKIIGESLAAARAAVAAGDKAAAQAAVDAGVAKIEELAKKSKDPATKETLLKLAENLRRQGARVIA
B23: d8r1_design_ppi_179_dldesign_0_cycle0_af2pred (protein)
chain: STAARNAAAGIAAAAKENPKSGAKLGKGAIDVLAKKDKKEAAEAAKLAAEQAKAAGKEEVAKEMEELAKKVEAEI
B24: d8r1_design_ppi_290_dldesign_0_cycle0_af2pred (protein)
chain: SREEAERLKEEIERLAREGIAGDAETAARAMREIHELAIRSTELDPEDAAEVNQKAAEAMLRVGDAREAMLAA
B25: d8r1_design_ppi_723_dldesign_0_cycle0_af2pred (protein)
chain: GGKSIAEIARIHGARTAAAVLAETGDAAAAAKIKAVAEKAAKEIEKASDNYDKMAEIFRKMVEEIEKITAAAKAAAA
B26: d8r1_design_ppi_1034_dldesign_0_cycle1_af2pred (protein)
chain: DQAFTDAAAAAKALAAIPKYKALGDSLAARVAALAAAAAAARAAGAADPATAAEDAAAAAALAAAAKNIGDFAKAMLKAIEEDE
B27: d8r1_design_ppi_655_dldesign_0_cycle0_af2pred (protein)
chain: SDAKAAAQAAKNGAESATEKANEYEAKGKATGDKALLAKAKTLYDSAATLYAFGTKESGGEYQANLDAAKAKAAAAAALLA
B28: d8r1_design_ppi_1429_dldesign_0_cycle0_af2pred (protein)
chain: SSLESEERLRRMAEGIAERTLRVVERLAKEDLETARRAAENTRGLLAKLGPVAAKIGEETWERAEAILAAIA
B29: d8r1_design_ppi_877_dldesign_0_cycle0_af2pred (protein)
chain: ALRAATEALLAEAERLREEILELGRAAESESVRNFAEGVAREVERLIAEAKAAAADPEAALALAQAALRTAREGLAGVRALTAAKAE
B30: d8r1_design_ppi_433_dldesign_0_cycle0_af2pred (protein)
chain: SEEEERKEIEEEGRAMARALRTSARHHAELAKKDPAAGRAAFDADAAAIRAGATPEQQPLVDAAVAEGRALLDAVEAAL
B31: d8r1_design_ppi_271_dldesign_0_cycle1_af2pred (protein)
chain: ADAALAALIAEAAQAAYDDGPRGIAALAGALLRAFPSLSAETLAAIIAATAADPAAAAALIAALAAAHPEAAPALAAELRALLAELA
B32: d8r1_design_ppi_1459_dldesign_0_cycle1_af2pred (protein)
chain: EKAEKLRKLAKKLKELGKKIAEGDEEEAKKAAKEAAKAAREAGKISPQGKTLEYLGKKTEEAAKAGDKKTAASLADAAAALMEALAD
B33: d8r1_design_ppi_156_dldesign_0_cycle1_af2pred (protein)
chain: MEEEKKKEEEEQKEAERMAKALENAIDAIEARVKAAPAAEQPALAKAADNAAAAADVLKKKDPELGQKVKDRANAVLAAARAK
B34: d8r1_design_ppi_1486_dldesign_0_cycle0_af2pred (protein)
chain: SEELEKAKEEARKARERLLRLAEEAAAVDPAVAAAGRNAAAGAEKLISTGSLGSARAGKAIAEAAARRAEAVLAAAAAA
B35: d8r1_design_ppi_1212_dldesign_0_cycle1_af2pred (protein)
chain: AAALAEKLVATALAIGDAVLKKYPEAFGAKLAAARALIAADPVAGIRALGEAAAEVAPAEIAPGIRSMLNAIADRAAELLA
B36: d8r1_design_ppi_80_dldesign_0_cycle1_af2pred (protein)
chain: ETPEEKANALFRAFNNVATYAAAKVPALAAAAAAAIAASADPAKLGAAAAAFAAAAAATPAAAALGTSAQAIADKAVATAK
B37: d8r1_design_ppi_1245_dldesign_0_cycle0_af2pred (protein)
chain: SVAEQRAELAAIVDRTLAAAAAEDPRAAGRAGAAELARLLARSSDEVKPAANAAIAAFNTLIRDPAAGAAALEAVRAELA
B38: d8r1_design_ppi_217_dldesign_0_cycle1_af2pred (protein)
chain: GDAVMEAAAAISNAAAAAIAAAKADPAKADEALAAATATAKALADATGKPLVKAVAKGATARVAAVAAAVKAAA

Target: PDL1, Q9NZQ7
Sequence (Q9NZQ7 whole entry): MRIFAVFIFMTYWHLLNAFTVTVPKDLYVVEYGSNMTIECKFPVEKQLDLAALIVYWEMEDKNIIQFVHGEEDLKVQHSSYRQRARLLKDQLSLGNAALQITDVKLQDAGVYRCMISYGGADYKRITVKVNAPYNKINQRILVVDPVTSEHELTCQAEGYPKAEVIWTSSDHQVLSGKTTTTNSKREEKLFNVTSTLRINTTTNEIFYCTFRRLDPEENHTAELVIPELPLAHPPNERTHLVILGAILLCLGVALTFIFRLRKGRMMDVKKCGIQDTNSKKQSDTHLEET

Binder | binding in a display sort
B1 | not found
B2 | not found
B3 | not found
B4 | not found
B5 | not found
B6 | binds (active)
B7 | not found
B8 | not found
B9 | not found
B10 | not found
B11 | not found
B12 | not found
B13 | not found
B14 | not found
B15 | not found
B16 | not found
B17 | not found
B18 | not found
B19 | not found

Binder | binding in a display sort
B20 | not found
B21 | not found
B22 | not found
B23 | not found
B24 | not found
B25 | not found
B26 | binds (active)
B27 | not found
B28 | not found
B29 | not found
B30 | not found
B31 | not found
B32 | not found
B33 | not found
B34 | not found
B35 | not found
B36 | not found
B37 | not found
B38 | not found
